Among the data in ChEMBL document CHEMBL1157539, “Thousands of chemical starting points for antimalarial lead identification” (Nature, 2010) are Inhibition values, retold here.

The assay concerns Plasmodium falciparum. The experiment in a line: GSK_TCMDC: Inhibition of Plasmodium falciparum 3D7 in whole red blood cells, using parasite LDH activity as an index of growth. Test compounds present at 2uM. The format is functional.
For the compound `Cc1cccc2nc(-c3ccc(-c4ccc(CN5CCN(CC6CCCN(C)C6)CC5)cc4)cc3)[nH]c12.O=C(O)C(F)(F)F` (stereo not given), the Inhibition (as a rule, the relative decrease from the control value, in per cent) is recorded as 100%. The result for `OC[C@H]1CCCN1CC#Cc1cc2c(Nc3ccc(OCc4cccc(F)c4)c(Cl)c3)ncnc2s1` reads 89%; that for `CCOC(=O)c1c(CN2CCCC2)n(-c2ccccc2)c2cc(Br)c(O)cc12`, 83%. Compound `CCc1ccc2nc(-c3ccc(F)cc3)nc(SCC(=O)Nc3sc(C)c(C)c3C#N)c2c1` displayed an Inhibition of 98%. `COc1cc(OC)c2c(C)cc(NCCCn3ccnc3)nc2c1` registered an Inhibition of 100%. Turning to `NC(=O)c1ccc(NCC(=O)Nc2cccc(-c3cccc(-c4nc5cc(C(F)(F)F)ccc5[nH]4)c3)c2)cc1`, the Inhibition was 99%. The result for `Cl.N#Cc1ccc2c(c1)CCN(CCC1CCC(NC(=O)/C=C/c3c[nH]c4c(Br)cccc34)CC1)CC2` (stereo not given) reads 100%. The result for `COc1cccc(NC(=O)c2ccc(NCCCN3CC(C)CC(C)C3)c([N+](=O)[O-])c2)c1` (stereo not given) reads 100%; that for `COc1ccc(C2CCN(CCN3CCC(NC(=O)c4cccc(-c5ccncc5)c4)CC3)CC2)c(OC)c1`, 94%; that for `Cc1cc(Nc2ccc(Oc3ccc(Cl)cc3)cc2)nc(N)n1`, 100%.

Take `O=C(Cc1ccccn1)Nc1cccc(-c2cccc(-c3nc4cc(C(F)(F)F)ccc4[nH]3)c2)c1`: the Inhibition is given as 95%. The result for `COc1c(CCNCCCCNCCc2cc(Cl)c3ccccc3c2OC)cc(Cl)c2ccccc12.CS(=O)(=O)O` reads 99%. Turning to `CN(C)CCCNCc1ccc(-c2ccc(CNCCOc3ccccc3)cc2)cc1.O=C(O)C(F)(F)F`, the Inhibition was 100%. The result for `O=[N+]([O-])c1ccc2c(c1)c1ccccc1n2Cc1ccccc1O` reads 93%; that for `O=C(Nc1cccc(CN2CCCN(Cc3cccc(Cl)c3)CC2)c1)c1ccc(Cl)c(Cl)c1.O=C(O)C(F)(F)F`, 89%. The result for `CCCN(CCC)CCCN(CCCN(CCC)CCC)c1cc(C)nc(Nc2ccc3cc(Br)ccc3c2)n1.Cl` reads 98%. The result for `CC(C)Oc1cc2c(cc1NS(=O)(=O)c1ccc(-c3ccc(Cl)cc3)cc1F)CCN(C)CC2.Cl` reads 88%; that for `CC(CN1CCN(C)CC1)C(=O)Nc1cccc(-c2ccc(-c3nc4cc(F)ccc4[nH]3)cc2)c1` (stereo not given), 100%. In turn, `CCNCc1ccc(-c2cc3ncnc(Nc4ccc(OCc5cccc(F)c5)c(Cl)c4)c3s2)[nH]1` came in with an Inhibition of 100%. Consider `COc1ccc(NC(=O)Nc2cccc(-c3cccc(-c4nc5cccc(C)c5[nH]4)c3)c2)cc1`, for which the Inhibition turned out to be 100%. The result for `COc1ccc(CN(C)CCCc2ccc(NC(=O)c3cc4ccccc4[nH]3)cc2)cc1OC.O=C(O)/C=C/C(=O)O` reads 97%.

Compound `CC(=O)c1sc2ccccc2c1O` had an Inhibition of 91%.

Regarding `COc1cc(-c2ccc(-c3cnc(N)nc3OC)[nH]2)cc(OC)c1OC`, the Inhibition was 100%. The result for `CCc1nc(N)nc(N)c1-c1ccc(C(C)(C)C)cc1` reads 94%; that for `COc1ccccc1CN1CCC(NC(=O)c2ccc(-c3cccc(Cl)c3)s2)CC1.O=C(O)C(F)(F)F`, 84%.
